From PubChem BioAssay
This is a sample that favours compounds with a hit; in the whole collection about 4.7% have one here.
HepG2 viability = qHTS for Inhibitors of TGF-b: Cytotox Counterscreen; Potency, µM (series often up to 46.1 µM), most hits filed as cytotoxic; actives 0.76% (n = 410,000); HepG2 CAGA-GFP viability, ATP luminescence, 18 h
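CellTiter-Glo luminescence gave cytotoxicity after 18 hours at 37 degrees C. The cells were HepG2 CAGA-GFP in 1% FBS DMEM, stimulated with 500 pg/mL TGF-beta after compound addition. %Activity was normalised to no-cell wells (complete cell-killing) and DMSO (no toxicity), and curves were fitted and classified.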
S2 tox = Viability Counterscreen for Primary qHTS for Inhibitors of ATXN expression; S2 cells (HEK-293 line with an ATXN2-luciferase reporter) viability, CellTiter-Fluor protease fluorescence, 24 h; Potency, µM (titrated, usually from 56.7 µM), actives largely listed as cytotoxic; actives 0.49% (n = 400,000); AID 651635, 2014; further: nearly all actives have a fitted effect of over 40% in size
ATXN2 expr inh = Primary qHTS for Inhibitors of ATXN expression. HEK-293 ATXN2-luciferase reporter, luminescence, 24 h. Potency, µM (doses to about 57 µM), usual class: inhibitors. actives 0.72% (n = 360,000). AID 1745845, 2022; further: nearly all actives have a fitted effect of over 55% in size
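qHTS (up to 57 uM final) was run with 24 h compound exposure of reporter cells at 37 °C. Each well was multiplexed: SteadyGlo luminescence measured ATXN2-luciferase expression after a fluorogenic Gly-Phe-AFC viability readout (25 uM final).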
DRD3 agonist = qHTS of D3 Dopamine Receptor Agonist: qHTS. D3R DiscoveRx beta-arrestin cells, luminescence, 90 min. actives 0.58% (n = 410,000). D(3) dopamine receptor (Homo sapiens), P35462. max activation, %; in the data active means max activation above about 30%
Target sequence (P35462 whole entry, looked up): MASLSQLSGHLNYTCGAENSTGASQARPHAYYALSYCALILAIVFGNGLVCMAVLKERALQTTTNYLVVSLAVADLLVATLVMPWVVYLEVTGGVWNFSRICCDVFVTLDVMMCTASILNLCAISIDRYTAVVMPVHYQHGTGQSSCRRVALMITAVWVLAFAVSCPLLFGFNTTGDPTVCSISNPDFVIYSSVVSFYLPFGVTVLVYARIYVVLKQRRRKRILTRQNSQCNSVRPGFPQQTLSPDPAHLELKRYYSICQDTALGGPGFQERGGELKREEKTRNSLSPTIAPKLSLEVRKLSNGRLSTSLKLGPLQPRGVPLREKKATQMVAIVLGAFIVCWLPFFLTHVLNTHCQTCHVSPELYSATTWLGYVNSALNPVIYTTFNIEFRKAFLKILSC
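Agonist-mode cell screen: cells plated at 1500/well and incubated overnight at 37 °C, then exposed to library compounds for 90 min at 37 °C. Detection reagent was added for 30–60 min at room temperature, and luminescence was read.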
TGFb inhibitor = qHTS for Inhibitors of TGF-b | HepG2 CAGA-GFP TGF-b/SMAD3 reporter, GFP fluorescence, 18 h; TGF-beta stimulated, 500 pg/mL final | Potency, µM (series often up to 46.1 µM), most hits filed as inhibitors | actives 1.2% (n = 410,000); further: nearly all actives have a fitted effect of over 65% in size
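Per well, imaged GFP fluorescence of HEPG2 CAGA-GFP cells gives the signal; cells get compound, then TGF-beta (500 pg/mL final), 18 h at 37 degrees C; %Activity versus -TGF-beta and +DMSO controls.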
DRD3 antagonist = qHTS of D3 Dopamine Receptor Antagonist: qHTS. D(3) dopamine receptor (Homo sapiens), P35462. D3R cells, DiscoveRx beta-arrestin luminescence, antagonist mode; hits give low values. max response, negative = inhibition, %. actives 2.5% (n = 360,000). AID 652054, 2013; in the data active means max response below about -50%; inconclusive means no clear call, values can overlap the other calls
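Cells expressing the human receptor were seeded at 1500 cells/well, incubated overnight at 37 degrees C in 5% CO2, then exposed to library compounds with dopamine controls for 90 minutes at 37 degrees C before luminescent detection.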
Hits are given with their value; – = inactive; ? = inconclusive; · = not tested or not shown. Unless noted, the call rests on the fitted dose curve; in most records, active means well fitted curve in the direction sought with a large enough effect; inconclusive means small, poorly fitted or top-dose-only effect, or another doubt; inactive means no such curve, though single readings can be large; an effect the other way counts as inactive or inconclusive.

SMILES	HepG2 viability	S2 tox	ATXN2 expr inh	DRD3 agonist	TGFb inhibitor	DRD3 antagonist
O=C(COC(=O)c1ccc([N+](=O)[O-])o1)Nc1ccc(N2CCOCC2)cc1	–	–	–	–	–	–
O=Cc1ccc(Cl)cc1	–	·	·	·	–	·
O=C1NC[C@H](c2ccccc2)OC(=O)[C@H](Cc2ccc(F)cc2)C/C=C\C[C@@H]1CC(=O)N(CCO)Cc1ccccc1	–	?	–	–	?	–
CCOc1ccc(NC(=O)CN(C)Cc2ccc3c(c2)OCO3)cc1S(=O)(=O)N1CCCC1	–	–	–	–	–	-68
COc1cccc(C2=CC(c3ccccc3F)n3ncc(C(=O)Nc4ccc(F)cc4)c3N2)c1 (stereo unspecified)	–	·	?	–	?	·
COc1cc(C(C)=O)ccc1OCC(O)CN1CCN(c2ccc(C)c(C)c2)CC1 (stereo unspecified)	–	–	–	–	–	-52
Cc1cccc(-c2nnc3sc(-c4ccccc4C)nn23)c1	13µM	–	–	–	–	–
COc1ccc(C)cc1NC(=O)CSc1nc(=O)n(Cc2cccnc2)c2c1CCC2	–	–	–	–	–	·
CN(C)C(CNC(=O)Nc1cccc(Cl)c1)c1cccnc1 (stereo unspecified)	–	–	–	–	–	-52.5
CN1/C(=C\C=C2/SC(=S)NC2=O)C(C)(C)c2ccccc21	–	28µM	·	–	–	-53
O=C(CCN1CCN(c2ccccc2)CC1)NNC(=S)Nc1ccccc1Cl	–	–	–	–	–	?
C[C@]12CCC(=O)C=C1[C@@H]1CC1[C@H]1[C@H]3[C@@H]4C[C@H]4[C@@]4(CCC(=O)O4)[C@@]3(C)CC[C@H]12 (stereo partly specified)	·	·	–	·	·	·
CCNC(=S)N1CCN(c2ccccn2)CC1	–	–	–	–	–	–
O=C(NC1CCCCCCC1)c1cccc(Cl)c1	–	–	–	–	–	–
O=C(C1CCCCN1S(=O)(=O)c1ccccc1[N+](=O)[O-])N1CCCC1 (stereo unspecified)	–	–	–	–	–	-53
CC(C)(C)C1CCC(OCC(O)CN2CCN(c3ccccn3)CC2)CC1 (stereo unspecified)	–	–	–	65	–	–
O=C(Nc1ccc(-c2nc3ccccc3o2)c(O)c1)c1cc(-n2cnnc2)ccc1Cl	18µM	–	–	–	–	–
CCC1CN(C(=O)C2CCN(S(=O)(=O)c3c(C)noc3/C=C/c3ccc(C)cc3)CC2)c2cc(C)ccc2O1 (stereo unspecified)	–	·	·	–	–	·
CCOC(=O)C1=C(COC(=O)CCOc2ccccc2C)NC(=O)NC1C (stereo unspecified)	–	–	–	–	–	-65
Brc1ccc(CNCCCSc2nnnn2-c2ccccc2)cc1	–	·	·	–	·	·
C[C@@H]1CN(Cc2ccc3c(c2)CN(C(=O)CN2CCOc4ccccc4C2)CCO3)C[C@H](C)O1	·	–	·	·	·	·
CCc1ccc(C2Sc3ccccc3NC3=C2C(=O)c2ccccc23)cc1 (stereo unspecified)	–	28µM	–	–	11µM	·
COc1ccc(OCCNC(=O)C2(C)CCN2Cc2ccc(SC)cc2)cc1 (stereo unspecified)	–	–	?	–	?	–
OC(COc1ccc2c(c1)OCO2)CN1CCN(c2ccccc2)CC1 (stereo unspecified)	–	–	–	–	–	-63
COc1ccc(CCC(=O)c2c(O)cc(O[C@@H]3O[C@H](CO)[C@@H](O)[C@H](O)[C@@H]3O[C@@H]3O[C@@H](C)[C@H](O)[C@@H](O)[C@@H]3O)cc2O)cc1O	·	·	–	·	·	·
CC1CCc2sc(C(=O)NC3CCN(Cc4ccccc4)CC3)cc2C1 (stereo unspecified)	–	–	–	–	–	-95
CCc1ccccc1NC(=O)NC1CC2CCC(C1)N2Cc1cccs1 (stereo unspecified)	–	–	–	–	–	-54
CC[N+]1(C)[C@@H]2CC[C@H]1CC(OC(=O)[C@H]1CC[C@@](C(=O)OC3C[C@H]4CC[C@@H](C3)[N+]4(C)CC)(c3ccccc3)c3ccccc31)C2 (stereo partly specified)	·	–	·	·	·	·
C(=C\c1ccccc1)/CN1CCN(Cc2ccc3c(c2)OCO3)CC1	–	–	–	–	–	-60.8
CCCCN(CCCC)C(=S)NC(=O)C(C)(C)C	–	–	–	–	?	–
